# According to PubChem BioAssay (NCATS):
# Results filed as inconclusive are left out. Activity calls are given as the source filed them. The call rests on the fitted dose curve; in most records, active means well fitted inhibition curve with a large enough effect; inconclusive means small, poorly fitted or top-dose-only effect; inactive means flat fitted curve, though single readings scatter.
# Tested on: TAB165
# Experiment: qHTS profiling for inhibitors of Plasmodium falciparum proliferation (AID 504749); further: nearly all actives have a fitted effect of over 60% in size
# Conditions: P. falciparum in erythrocytes, SYBR Green DNA, 72 h; series mostly up to 28.7 µM
# How it was run: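 Readout was DNA-dye fluorescence from lysed cultures, ex 485/em 535 nm. Parasitized red cells had grown 72 h with compound; data scaled between 0.29 uM artemisinin and DMSO wells and corrected using vehicle-only plates.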
# Potency means the concentration at half of the fitted maximal effect.
row,Compound,Potency
1,CCCCCCCCCCCCCCCC[n+]1ccccc1,4.47 µM (active)
2,Nc1ncnc2nc[nH]c12,inactive
3,O=C(Nc1ccc(Cl)cc1)Nc1ccc(Cl)c(Cl)c1,1.78 µM (active)
4,CN1CCC(Nc2ncc3ncnc(Nc4ccc(F)c(Cl)c4)c3n2)CC1,11.2 µM (active)
5,CCCCCCCCCCCCCCCC[N+](C)(C)Cc1ccccc1,12.6 µM (active)
6,CCCCCCCCCCCCCC[N+](C)(C)C,5.62 µM (active)
7,O=[N+]([O-])c1ccc(O)c2ncccc12,14.1 µM (active)
8,Nc1c2ccccc2nc2ccccc12,8.91 µM (active)
9,O=S(=O)(O)c1ccc2nc(-c3ccccc3)[nH]c2c1,inactive
10,CC(NCCC(c1ccccc1)c1ccccc1)c1ccccc1 (stereo unspecified),11.2 µM (active)
11,CN1CCCN(C(c2ccccc2)c2ccc(Cl)cc2)CC1 (stereo unspecified),7.94 µM (active)
